Assay results from ChEMBL document CHEMBL3988442, “University of Dundee, Small-Polar-MMV Screening Library” (2021).

Molecular target: AMP-activated protein kinase, AMPK (Homo sapiens) (UniProt P54646+O43741+P54619+Q9UGJ0+Q9Y478+Q13131+Q9UGI9)
Test: AMP-dependent Kinase enzyme assay. An in vitro enzyme assay that detects ADP turnover that is directly proportional to AMPK activity. This uses naive AMPK that is activated during the assay with MK-8722
Assay type: functional
Set-up: scale not given: direction of the effect not stated beside the values
Settings: 30 µM

| SMILES | Percent Effect [%] |
| --- | --- |
| COC1CCN(c2ccc(F)cc2CN(C)C(C)C(N)=O)CC1 (stereo not given) | 8.56 |
| Fc1cccc(CN2CCC[C@@H](Cn3nnc(-c4ccccn4)n3)C2)c1 | 10.2 |
| CCSc1cc(C(=O)N(Cc2cnn(C)c2)C(C)C)ccn1 | 1.44 |
| Cc1nn(C)cc1C(=O)N1CCC(C(=O)c2nc3ccccc3s2)CC1 | 20.7 |
| CCNC(=O)c1ccc(NC(=O)N(C)Cc2cc(C)on2)cc1 | 16.8 |
| CCN(C)Cc1cccc(CNC(=O)NCCc2ccccn2)c1 | 3.33 |
| CCc1nn(C)c(Cl)c1CN(CC)Cc1cnn(CC)c1 | 1.72 |
| Cc1noc(-c2ccc(N(C)Cc3nccs3)nc2)n1 | 5.7 |
| COC(=O)CC1CCCCN1CC(=O)Nc1ccc(F)cc1Cl (stereo not given) | 8.66 |
| COCCC(=O)N1CCCC(CCc2ccc(F)c(F)c2)C1 (stereo not given) | 8.62 |
| Cc1cc(C(=O)NCCN2CCCCC2)nn1C(C)(C)C | 24.9 |
| CCSCC(C)NCc1ccccc1-n1ccnc1 (stereo not given) | 7.25 |
| CCCn1ccnc1-c1cccc(NC(=O)C2CCCOC2)c1 (stereo not given) | -0.71 |
| CCN(CC)CCCNC(=O)Nc1c(C)cccc1C(C)C | 4.58 |
| Cc1nn(C)c(C)c1C1CCCN1CC(=O)N(C)c1nccs1 (stereo not given) | 10.2 |
| Cc1cc(C(=O)NCCN2CCC(C)CC2)nn1C(C)(C)C | 5.48 |
| CC(Oc1ccc2c(c1)OCO2)C(=O)N1CCC(c2ncc[nH]2)CC1 (stereo not given) | 4.41 |
| CCC(=O)Nc1ccc(F)cc1OC | -10.1 |
| COc1ccc2c(c1)OCC(Cc1cc(C(=O)N3CCCC3)ccn1)C2 (stereo not given) | 0.531 |
| COC(CNC(=O)CNC(=O)c1ccccc1)c1cccc(Cl)c1 (stereo not given) | 4.84 |
| Cc1nnc(CN(C)CC(=O)NC(C)(C)c2ccc(F)cc2)n1C | 6.43 |
| O=C(C1CCCOC1)N1CCN(CC(F)(F)F)c2ccccc21 (stereo not given) | 6.14 |
| CN(C(=O)c1cccc(C#N)c1)c1nnc(C2CCOC2)s1 (stereo not given) | 5.31 |
| O=C1NCCN(Cc2cccnc2)C1CC(=O)N1CCc2n[nH]cc2C1 (stereo not given) | -26.7 |

| SMILES | Percent Effect [%] |
| --- | --- |
| CCOc1ccc2cc(C(=O)NCCNc3ccc(C)nn3)[nH]c2c1 | 6.22 |
| CC1C(=O)NCCN1CCOc1ccc(C#N)cc1 (stereo not given) | 3.66 |
| CC(C)C(C(N)=O)c1cccc(Cl)c1 (stereo not given) | -2.67 |
| CC(O)CN(C)S(=O)(=O)c1ccc(C#N)cc1F (stereo not given) | 1.31 |
| COCCN1CCCC2(CCN(c3cc(C)c(C#N)c(C)n3)C2)C1=O (stereo not given) | -7.22 |
| CC(NC(=O)NCc1ccccn1)c1cccs1 (stereo not given) | -0.209 |
| CC(C)N(Cc1ccccn1)C(=O)CCC(=O)c1ccccc1 | -4.49 |
| O=C1CN(C(=O)CC2C(=O)NCCN2CC2CCCCC2)CCN1 (stereo not given) | -5.33 |
| CC(C)(C)c1noc(CCC(=O)N2CCNC(=O)C2)n1 | -9.99 |
| O=C(c1cccc(-n2cnnc2)c1)N1C[C@@H](O)[C@H](N2CCOCC2)C1 | 15.5 |
| CC(CN1CCOC1=O)NC(=O)c1ccccc1Oc1ccccc1 (stereo not given) | 8.72 |
| CC(C(=O)NC1(C#N)CCCCC1)N1CCc2c(ncn2C2CC2)C1 (stereo not given) | -1.93 |
| CCC(C(=O)N(Cc1ccccn1)C1CCCCC1)n1cccn1 (stereo not given) | 1.8 |
| Cn1cc(N2CCN(c3ccc(C#N)c(Cl)c3)CC2=O)cn1 | -3.11 |
| Cc1cc(C)nc(NC2CC(=O)N(C)C2)n1 (stereo not given) | -3.57 |
| CC(C)c1nc(CN(C)C(=O)[C@H](N)Cc2ccc(Cl)cc2)cs1 | 2.32 |
| COc1ccccc1C(NC(=O)CN(C)C(C)C)c1noc(C)n1 (stereo not given) | -4.19 |
| O=C1NCCCCC1NC(=O)N1CCCc2cc(F)ccc21 (stereo not given) | 6.88 |
| Cc1c(C(=O)N2CCC(C(=O)c3nc4ccccc4s3)CC2)cnn1C | 9.2 |
| Cc1ncccc1C(=O)Nc1cccc(Cn2ccccc2=O)c1 | 3.58 |
| Cc1ccc(CNCc2cccc(NC(=O)CCN3CCOCC3)c2)s1 | -4.09 |
| O=C(Cn1nc2ccccc2n1)N1CCCC(O)(CN2CCCC2)C1 (stereo not given) | -2.27 |
| CCOC(=O)C(C)Nc1ccc(CCN2CCOCC2)cc1 (stereo not given) | -1.34 |
| O=C(NCc1nnc2n1CCC2)c1cn(-c2cccc(Br)c2)nn1 | 2.86 |

| SMILES | Percent Effect [%] |
| --- | --- |
| Cc1ncn(CCNC(=O)Nc2ccccc2)c(=O)c1C | -8.41 |
| CCc1ccc(CN2CCN(c3ccc(C#N)cc3)C(=O)C2)nc1 | 3.08 |
| CN(C)C(=O)Cn1cnc2c(Br)cccc2c1=O | -4.74 |
| CCN1CCC(CC(=O)NCCc2nc(C)cc(C)n2)CC1 | 1.66 |
| COCCOCC(=O)Nc1nc2c(OC)cc(F)cc2s1 | 3.08 |
| CC(C)(C)CC(NC(=O)N1CCC(C(N)=O)CC1)C(F)(F)F (stereo not given) | -1.73 |
| Cc1ccc(OCC2CCCN(C(=O)c3csc(CN(C)C)n3)C2)cc1 (stereo not given) | 14.7 |
| Cc1cnn(C2CCCN(C(=O)c3cc(-c4ccco4)[nH]n3)C2)c1 (stereo not given) | -19.9 |
| CCN(CC1=CCN(C)CC1)C(=O)CCOC | -8.72 |
| Cc1cccn2cc(CNS(=O)(=O)N3CCOCC3)nc12 | 4.51 |
| O=C(c1cc(C2CC2)nc2onc(-c3ccccc3)c12)N1CC(O)C1 | 2.65 |
| Cc1c(Br)cccc1C(=O)Nc1cc(C(N)=O)n(C)c1 | 3.87 |
| FC(F)(F)c1cccc(OC2CCN(Cc3ccccn3)CC2)c1 | 2.09 |
| Cc1nccn1-c1nccnc1C1CCCN(C2CCCC2)C1 (stereo not given) | 12.6 |
| COc1ccc(-c2cc(C3CC3)c(C#N)c(N)n2)cc1F | 9.02 |
| CC(CC(F)(F)F)NCc1ccccc1-n1ccnc1 (stereo not given) | -3.96 |
| CCc1nnc(CS(=O)(=O)c2ccc(C)c(C)c2)n1C | 9.9 |
| CN(C)CCN(Cc1ccc(F)cc1)C(=O)c1ccn(C)c(=O)c1 | 9.83 |
| Cc1cc(C(=O)NCCN2CCCC(C)C2)nn1C(C)(C)C (stereo not given) | -4.71 |
| COC(=O)C1CCN(C(=O)Cn2ccc(-c3ccsc3)n2)CC1 | -3.29 |
| O=C(CCCN1CCCCC1)NC(C(=O)O)c1ccc(Cl)cc1 (stereo not given) | 6.04 |
| OC(CNCc1nnc2ccccn12)c1ccc2c(c1)OCO2 (stereo not given) | 9.33 |
| O=C(NCC(F)(F)F)c1ccc(-n2cncn2)nn1 | -2.06 |
| COC(=O)c1ccc(NC(=O)CCc2ccco2)cc1 | 20.9 |

| SMILES | Percent Effect [%] |
| --- | --- |
| COc1ccc(S(=O)(=O)Nc2cccnc2-n2cncn2)cc1C | -0.234 |
| O=C(CN1CCOCC1)N(c1ccccc1)c1ccccc1 | 8.05 |
| O=C(CN1CCC(c2nnc(C(F)(F)F)o2)CC1)NCc1ccccc1 | 0.729 |
| O=C(c1ccc(Cl)s1)N1CCCn2nc(CN3CC[C@H](F)C3)cc2C1 | 3.24 |
| CC(=O)N1CC(c2ccnc(Nc3nccs3)n2)C1 | 1.83 |
| CN1CC2(CCN(C(=O)CCCOCc3ccccc3)C2)OC1=O (stereo not given) | 9.85 |
| CCOc1ccc(Oc2cc(CN)ccn2)cc1 | -43.1 |
| Cc1nc(NC(=O)c2c3c(nn2C2CCS(=O)(=O)C2)CCC3)sc1C (stereo not given) | -4 |
| O=C1C(N2CC[C@@H](O)C2)CCCN1Cc1cccc(C(F)(F)F)c1 (stereo not given in full) | 5.51 |
| CCC(C)NC(=O)Nc1cccc(OC)c1 (stereo not given) | -9.8 |
| COC(=O)CC1CCCCN1CC(=O)NCCc1ccc(F)cc1 (stereo not given) | 6.06 |
| CC(NC(=O)N1CCCCCC1)c1ccc(S(N)(=O)=O)cc1 (stereo not given) | 5.75 |
| CC(C)(C)CN(CCC#N)C(=O)c1cccc(CC#N)c1 | 4.84 |
| COc1ccc2c(c1)CCCN2C(=O)NC1CCCCNC1=O (stereo not given) | 2.81 |
| CN1CC2(CCN(C(=O)c3ccc(=O)n(C)c3)CC2)CC1=O | -1.98 |
| CCc1nc(NC(=O)Cc2csc(-c3nnc[nH]3)n2)sc1C | 3.13 |
| CN(C)S(=O)(=O)N1CCCCCC1c1cc(-c2ccc(F)cc2)no1 (stereo not given) | 18 |
| CN(CCCc1cnn(C)c1)Cc1cc2n(n1)CCCN(C)C2 | -6.92 |
| Cc1nsc(N2CCCN(C(=O)CCc3ccsc3)CC2)n1 | -4.46 |
| CCc1oc(C(=O)N[C@@H]2c3ccccc3C[C@@H]2O)cc1CN1CCCC1 | 4.06 |
| O=c1cc(N2CCNCC2)cnn1Cc1noc(C2CCCC2)n1 | -1.96 |
| CCn1ncnc1C1CC(=O)NCc2nc(N)sc21 (stereo not given) | -18.1 |
| CN(Cc1ccsc1)C(=O)c1nc(N2CCCCC2)ncc1Cl | 0.035 |
| CCN1CC(COC(=O)c2cc(C)nn2CC)CC1=O (stereo not given) | 5.06 |

| SMILES | Percent Effect [%] |
| --- | --- |
| Cc1nn(C2CCCCC2)c2nc(C(C)(C)CN3CCOCC3)[nH]c12 | 12 |
| Cc1cc(-c2cnc(N3CCCC(C)C3)nc2C(C)C)on1 (stereo not given) | 10.4 |
| O=C(NCCc1ccncc1)c1cccc(S(=O)(=O)NC2CC2)c1 | -4.52 |
| Cc1nc2c(c(N3CCCOCC3)n1)CCN(c1nccs1)CC2 | -16.9 |
| Cc1ccc2c(C(=O)N(C)C)cc(-c3cnn(CCO)c3)nc2c1C | 7.33 |
| O=C(CC1=CSC2=NCCN12)N1CCCC(CCc2cccc(F)c2)C1 (stereo not given) | 13.4 |
| COc1ccc(Cc2nnc(NC(=O)C3CC34CCC4)s2)cc1OC (stereo not given) | 4.1 |
| COCCN(C)C[C@@H]1CN(c2nc(C)cc(C)n2)C[C@@H]1CO | 2.16 |
| CC(C(=O)NCC(C)(C)c1ccc2c(c1)OCO2)n1ccnc1 (stereo not given) | 0.66 |
| CCN(C(=O)Cn1cc(Cl)cn1)c1ccccc1 | -10.4 |
| COCCN1CC2(CCCN(Cc3cc(=O)c(OC)co3)C2)CCC1=O (stereo not given) | -2.15 |
| Cc1cc(C)c2c(NCc3nncn3C3CCCCC3)ncnc2n1 | -0.11 |
| CC(C)c1ccc(S(=O)(=O)NC2CCN(CC(F)(F)F)C2)cc1 (stereo not given) | 8.13 |
| CCc1noc(CN2CCN(C(=O)OC(C)(C)C)C(C)C2)n1 (stereo not given) | 6.06 |
| Cc1nc[nH]c1CN(C)Cc1cnn(-c2ccc(F)cc2)c1 | 10.8 |
| COc1c(C2CCCN2CC(=O)N(C)Cc2ccco2)c(C)nn1C (stereo not given) | 1.41 |
| CCC[C@H]1CN(c2cncc(C(=O)N(C)C)n2)C[C@@H]1N(C)C | 9.69 |
| Cc1cc(CN2CCC(c3cc(Cc4ccccc4)n[nH]3)CC2)[nH]n1 | -6.49 |
| CCN1CCC(CC(=O)NCCc2nc(O)cc(O)n2)CC1 | -0.635 |
| Clc1cc(NCc2nccs2)nc2[nH]ccc12 | 15.1 |
| CN(Cc1nc(N)nc(N(C)C)n1)Cc1cccc2ccccc12 | -3.23 |
| Cc1cc(C2CCCN(CCC(=O)N3CCc4ccccc43)C2)n[nH]1 (stereo not given) | -4.69 |
| Cc1ccnc(NC(=O)c2ccc(F)c(S(=O)(=O)NC3CC3)c2)c1 | -7.9 |
| COc1cccc(C(C(=O)O)N2CCSCC2)c1F (stereo not given) | -1.18 |
